Test results as given in PubChem BioAssay (NCATS).
Results filed as inconclusive are left out. Where a call stands in place of a potency, no number is given. Activity calls are given as the source filed them. The call rests on the fitted dose curve; in most records, active means well fitted curve in the direction sought with a large enough effect; inconclusive means small, poorly fitted or top-dose-only effect, or another doubt; inactive means no such curve, though single readings can be large; an effect the other way counts as inactive or inconclusive.

Key:
[1] = qHTS for Inhibitors of Plasmodium falciparum (7G8) proliferation (AID 504316); further: nearly all actives have a fitted effect of over 65% in size; further: potency means the concentration at half of the fitted maximal effect
How it was run: (§1)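 Parasite growth measured as SYBR Green DNA fluorescence (ex 485, em 535 nm) after overnight lysis following 72 h culture at 37 °C, 0.3% parasitemia, 2.5% hematocrit. Values normalized against DMSO and 0.29 uM artemisinin controls, with plate-stack correction.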

[2] = qHTS for Inhibitors of Plasmodium falciparum (CP250) proliferation (AID 504320)
How it was run: as §1

[3] = qHTS for Inhibitors of Plasmodium falciparum (GB4) proliferation (AID 504315); further: nearly all actives have a fitted effect of over 50% in size
How it was run: as §1

[4] = qHTS for Inhibitors of Plasmodium falciparum (HB3) proliferation (AID 504318); further: nearly all actives have a fitted effect of over 60% in size; further: potency means the concentration at half of the fitted maximal effect
How it was run: as §1

For `O=C1CCCC2=C1[C@H]1O[C@](CCCCN3C(=O)c4ccccc4C3=O)(Cc3c1ccc1ccccc31)O2`, the Potency [1] was 1690 nM (active) and the Potency [2] was “inactive”.

For `COc1ccc([C@]23Cc4cc(C#N)ccc4[C@H](O2)c2c(cc(C)n(Cc4ccccc4)c2=O)O3)cc1`, the Potency [1] was 1690 nM (active) and the Potency [2] was “inactive”.

For `CCOC(=O)CN1C(=O)[C@]2(OC[C@@H]3Cc4ccccc4[C@H]3C=C2C)c2ccccc21`, the Potency [2] was “inactive”.

With `CCOC(=O)CN1C(=O)NC(c2cccc(F)c2)C(C(C)=O)=C1C` (configuration not stated) the Potency [3] was “inactive”, the Potency [1] was “inactive” and the Potency [4] was “inactive”. For the same compound, the Potency [2] was “inactive”.

In the case of `COC(=O)C1=C(C)N(Cc2ccccc2)C(=NCC2CC2)NC1c1cccc(C(F)(F)F)c1` (configuration not stated), the Potency [1] is reported as “inactive”.

For `CCOC(=O)CCN1C(=O)[C@@H]2[C@H]3[C@H](O)[C@H](O)CC(=NNC(=O)OCc4ccc(OC)cc4)[C@H]3CC[C@H]2C1=O`, the Potency [1] was “inactive”.

For `C=C(C(C)=O)C(O)c1cccc(OC)c1` (configuration not stated), the Potency [3] was “inactive”, the Potency [1] was “inactive” and the Potency [4] was “inactive”. The Potency [2] was “inactive”.

With `Cc1cc2c(c(=O)n1-c1ccccc1)[C@H]1O[C@](c3ccsc3)(Cc3ccccc31)O2` the Potency [1] was 1510 nM (active) and the Potency [2] was “inactive”.

In the case of `CCCNC(=O)N1C2=NC(C(=O)OC)=C(C(=O)OC)[C@@H]3N(C)c4ccc(OC)cc4[C@]23C[C@H]1C(=O)OC`, the Potency [1] is reported as 1690 nM (active) and the Potency [4] is reported as 2940 nM (active).

For `CC(C)=CCN1C(=O)[C@@]2(CC(C)=CC[C@@H](COc3ccccc3)O2)c2ccccc21`, the Potency [1] was 2690 nM (active) and the Potency [2] was “inactive”.

For `CC1=C[C@@H](COCc2ccccc2)O[C@@]2(C1)C(=O)Nc1cccc(Br)c12`, the Potency [3] was “inactive” and the Potency [2] was “inactive”.

With `C#CCN1C(=O)[C@]2(OCCC=C[C@H]2C)c2c(Br)cccc21` the Potency [2] was “inactive”.

With `COCC=CC1=CC2=CC(=O)C(C)(OC(=O)c3cnc4ccccc4n3)C(=O)C2=CN1CCc1c[nH]c2ccccc12` (configuration not stated) the Potency [3] was “inactive”, the Potency [4] was “inactive” and the Potency [2] was “inactive”.

In the case of `C[C@@H]1C(c2ccccc2)=CC(=O)c2nc3ccccc3cc2[C@@H]1C(=O)N1CCCC1`, the Potency [2] is reported as “inactive”.

For `CCN1C(=NCc2ccccc2)NC(c2cccc(C(F)(F)F)c2)C(C(=O)OC)=C1C` (configuration not stated), the Potency [4] was “inactive”.

For `CC=CC1=CC2=CC(=O)C(C)(OC(=O)c3c(C)cc(O)cc3O)C(=O)C2=CO1` (configuration not stated), the Potency [4] was “inactive” and the Potency [2] was “inactive”.

With `COc1ccc2c(c1)O[C@H](c1ccc3c(c1)OCO3)[C@@H](OC(=O)N[C@H]1CCCc3ccccc31)C2=O` the Potency [3] was “inactive”, the Potency [1] was “inactive” and the Potency [4] was “inactive”. For the same compound, the Potency [2] was “inactive”.

In the case of `CCN1C(=NCC(C)C)NC(c2cccc(F)c2)C(C(=O)OC)=C1C` (configuration not stated), the Potency [2] is reported as “inactive”.

With `CCCNC(=O)OC[C@H]1O[C@H](CCON=C(C)CCC(=O)OC[C@H]2O[C@H](C#Cc3ccccc3)C=C[C@H]2Oc2ccc(C)cc2)C=C[C@H]1Oc1ccc(OC)cc1` the Potency [3] was “inactive”, the Potency [1] was “inactive” and the Potency [2] was “inactive”.

For `CCCCCCCc1cc2ccccc2c2c(C(=O)OCC)c(C(=O)OCC)c(C(=O)OCC)n12`, the Potency [3] was “inactive”, the Potency [1] was “inactive” and the Potency [4] was “inactive”. The Potency [2] was “inactive”.

For `C#CCN1C(=O)[C@]2(OC[C@@H]3Cc4ccccc4[C@@H]3C=C2C)c2ccccc21`, the Potency [2] was “inactive”.

For `COC(=O)c1ccc(CN2C(=O)[C@@]3(CC(C)=CC[C@@H](COc4ccccc4)O3)c3c(Br)cccc32)cc1`, the Potency [4] was 1510 nM (active).

For `COCc1cc2cc3c(cc2c2c(C(=O)OC)c(C(=O)OC)c(C(=O)OC(C)(C)C)n12)OCO3`, the Potency [1] was 1510 nM (active) and the Potency [2] was “inactive”.

In the case of `COc1cc(C(CC2=CCCCC2)NC(=O)C(F)(F)F)cc(OC)c1OC` (configuration not stated), the Potency [3] is reported as “inactive”, the Potency [1] is reported as “inactive” and the Potency [4] is reported as “inactive”. For the same compound, the Potency [2] was “inactive”.

For `COC1=CC2C(=O)C([C@@H]3c4ccccc4C[C@]23C)C1(O)c1cccc(OC)c1` (some centres not stated), the Potency [2] was “inactive”.

With `CC(=O)OC[C@H]1O[C@H](C#Cc2ccc(F)cc2F)C=C[C@H]1OC(C)=O` the Potency [3] was “inactive” and the Potency [2] was “inactive”.

With `C[C@]12C[C@@](C)(C=C1C=Cc1ccccc1)C(=O)C[C@H]2c1ccccc1` the Potency [2] was “inactive”.

For `COC(=O)C1=C(C)N(CCc2cc(OC)c(OC)c(OC)c2)C(=O)NC1c1ccc(Br)cc1` (configuration not stated), the Potency [3] was “inactive” and the Potency [2] was “inactive”.

For `O=C1N(Cc2ccc(Br)cc2)c2cccc(Br)c2[C@@]12O[C@H](COc1ccccc1)CC1=CCCC12` (some centres not stated), the Potency [2] was “inactive”.

With `COc1cc2c(c(OC)c1OC)CC(c1ccccc1)=C(c1ccccc1)CC2NC(=O)C(F)(F)F` (configuration not stated) the Potency [2] was “inactive”.

With `COC(=O)N[C@H](C(C(=O)OC)=C(C)NCc1ccccc1)c1cccc(C)c1` the Potency [3] was “inactive”, the Potency [1] was “inactive” and the Potency [2] was “inactive”.
